The list is not random: actives were taken first. Their share in the collection is about 2%.
Rev-erbA mod – modulates human Rev-erb alpha binding to DNA. P20393. Rev-erbα–FITC-DNA binding, fluorescence polarization, 90 min. activity, % at 10 µM. 370,000 compounds, 0.79% hits;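 active = activity above about 14%, limit read from the data; passing the limit was not always enough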;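 note: 0% = DMSO wells with 35 nM protein and 100% = DMSO wells with 750 nM protein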
Granule exo inh – blocks lytic granule exocytosis. TALL-104 LAMP-1 surface exposure, flow cytometry; cells stimulated with thapsigargin and PMA. inhibition, % at 10 µM. 360,000 compounds, 0.66% hits. AID 651702;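 active = inhibition above about 55%, limit read from the data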
PG9 binder – small molecules binding HIV-1 gp120 antibody PG9 | TR-FRET gp120-PG9 antibody binding | inhibition, % at 6.7 µM | 360,000 compounds, 0.43% hits; in the data active = inhibition above about 8.5%
VLA-4 inh – inhibition in a human VLA-4 binding assay | AID 2557 | inhibition, % (about 7 µM as worked out from the volumes in the protocol) | VLA-4 expressing cells, ligand binding flow cytometry | 330,000 compounds, 0.2% hits; in the data active = inhibition above about 50%
ABCB6 inh MLPCN – human ABCB6 transporter inhibition | K562-ABCB6 porphyrin accumulation, flow cytometry, 1 h; stronger effect = lower value | fluorescence ratio to DMSO, % at 10 µM | 360,000 compounds, 0.19% hits | AID 602162;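 active = fluorescence ratio to DMSO below 75%, the collection mean minus 3 SD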;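 note: signal is porphyrin accumulated inside mitochondria; 100% equals median channel fluorescence of DMSO control wells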
Exocytosis CP01 – lytic granule exocytosis inhibition; AID 651954; inhibition, % at 10 µM; TALL-104 cells, LAMP-1 externalization, flow cytometry; stimulated with PMA plus thapsigargin; 1,500 compounds, 11% hits; shares compounds with Granule exo inh; in the data active = inhibition above about 60%;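 note: 0% = stimulated vehicle wells and 100% = unstimulated wells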
Active calls of the source: *.

Cc1cc(C)c2nc(C)cc(N/N=C/c3ccc(O)cc3)c2c1 was read as Rev-erbA mod 1, Granule exo inh 87*, PG9 binder -2, VLA-4 inh -12, ABCB6 inh MLPCN 99 and Exocytosis CP01 101*.
Screening CC(C)N(Cc1ccccc1)S(=O)(=O)c1ccc(F)cc1 returned Rev-erbA mod 0, Granule exo inh 64*, PG9 binder -2, VLA-4 inh 7, ABCB6 inh MLPCN 100 and Exocytosis CP01 -14.
Screening C#CCNC(=O)C[C@H]1C(=O)N(Cc2ccc(OC)cc2)C2=CCCCC[C@@]21C(=O)OC returned Rev-erbA mod -3.
Screening CC1CCN(S(=O)(=O)c2ccc3ccccc3c2)CC1 returned Rev-erbA mod 2, Granule exo inh -3, PG9 binder 3, VLA-4 inh 13 and ABCB6 inh MLPCN 97.
`COc1ccc(-c2cc(-n3c(C(F)(F)F)nc4ccccc43)n(CCC#N)n2)cc1` gave Rev-erbA mod 5, Granule exo inh -4, PG9 binder 2, VLA-4 inh 3 and ABCB6 inh MLPCN 99.
`CCCNC(=O)Cn1sc2nc(C)cc(C)c2c1=O` gave Rev-erbA mod 6, Granule exo inh 58*, PG9 binder -1, VLA-4 inh 2, ABCB6 inh MLPCN 94 and Exocytosis CP01 103*.
O=C(O)CCCCCCCCCCCNC(=O)NC12CC3CC(CC(C3)C1)C2 was read as Rev-erbA mod -1, Granule exo inh 80*, PG9 binder 1, VLA-4 inh -3, ABCB6 inh MLPCN 80 and Exocytosis CP01 -3.
Screening Cc1oc(=O)c(NC(=O)c2ccc(Cl)cc2)cc1C(=O)c1ccccc1 returned Rev-erbA mod 6, Granule exo inh 103*, PG9 binder -1, VLA-4 inh 23, ABCB6 inh MLPCN 96 and Exocytosis CP01 -9.
For c1ccc(-c2cc3nc(NCC4CC4)nc(NCC4CCCCC4)c3s2)cc1 the results were Rev-erbA mod 5, Granule exo inh 57*, PG9 binder 2, ABCB6 inh MLPCN 94 and Exocytosis CP01 32.
`COC(=O)[C@]12C[C@H](CC(=O)NCCC(C)C)C(=O)N(Cc3ccco3)C1=C[C@H](COCc1ccccc1)O[C@@H]2C` gave Rev-erbA mod -6.
Cc1ccccc1N(C)C(=O)C1CCCN1S(=O)(=O)c1cccc2cccnc12 (configuration not stated) was read as Rev-erbA mod 14.
`COC(=O)[C@]12C[C@H](CC(=O)NCc3ccccc3)C(=O)N(Cc3ccco3)C1=C[C@H](C(C)(C)C)O[C@@H]2C` gave Rev-erbA mod 2.
For Cc1ccc(NS(=O)(=O)c2cccc(C(=O)NCCc3c[nH]c4ccccc34)c2)c(C)c1 the results were Rev-erbA mod 6, Granule exo inh 62*, PG9 binder -2, VLA-4 inh 9, ABCB6 inh MLPCN 97 and Exocytosis CP01 1.
`Cc1c(C)n(-c2ccccc2)c2ncnc(NCCN(C)C)c12` gave Rev-erbA mod -4, Granule exo inh 65*, PG9 binder -2, VLA-4 inh 10, ABCB6 inh MLPCN 98 and Exocytosis CP01 -10.
COC(=O)c1cc(-c2ccc3ccccc3c2)c(=O)n2c1CCC2 was read as Rev-erbA mod 3.
O=C(/C(=C\c1ccccc1)c1nc2ccccc2[nH]1)c1ccc(Cl)cc1 was read as Rev-erbA mod 4, Granule exo inh 46, PG9 binder 2, VLA-4 inh 4 and ABCB6 inh MLPCN 100.
For Cc1cccc(CN2CCC(C(=O)Nc3cccc(-c4cscn4)c3)CC2)n1 the results were Rev-erbA mod -4, Granule exo inh 4, PG9 binder 0, VLA-4 inh -3 and ABCB6 inh MLPCN 93.
CCN(Cc1ccccc1OC)CC1CCCN(CCc2cccc(OC)c2)C1 (configuration not stated) was read as Rev-erbA mod -3, Granule exo inh 63*, PG9 binder -1, VLA-4 inh 1, ABCB6 inh MLPCN 103 and Exocytosis CP01 -11.
Screening CN(C)CCNC(=O)c1cccc2nc3c(ccc4ccccc43)nc12 returned Rev-erbA mod -6, Granule exo inh 62*, PG9 binder -12, ABCB6 inh MLPCN 95 and Exocytosis CP01 43.
`O=C(CCCCCn1c(=S)[nH]c2cc3c(cc2c1=O)OCO3)N1CCN(Cc2ccccc2)CC1` gave Rev-erbA mod 17, Granule exo inh 0, PG9 binder 4, VLA-4 inh 19 and ABCB6 inh MLPCN 100.
For Nc1sccc1C(=O)c1ccc(Cl)cc1 the results were Rev-erbA mod 1, Granule exo inh 82*, PG9 binder 0, ABCB6 inh MLPCN 113 and Exocytosis CP01 -3.
For CCOC(=O)c1c(NC(=O)COC(=O)c2ccc(C)s2)sc2c1CC(C)(C)NC2(C)C the results were Rev-erbA mod -4, Granule exo inh 64*, PG9 binder -1, VLA-4 inh 27, ABCB6 inh MLPCN 96 and Exocytosis CP01 58.
Screening CN(C)CCC(Oc1ccccc1OCc1ccccc1)c1ccccc1 (configuration not stated) returned Rev-erbA mod 4, Granule exo inh 56*, PG9 binder -1, VLA-4 inh 8, ABCB6 inh MLPCN 97 and Exocytosis CP01 -4.
Screening C[C@H]1Cn2nnc(-c3ccccc3)c2Cn2c3ccccc3c(=O)n21 returned Rev-erbA mod 0.
`O=C(Nc1cc(C(F)(F)F)ccc1Cl)C(Sc1ccccn1)c1ccccc1` (configuration not stated) gave Rev-erbA mod 0, Granule exo inh 104*, PG9 binder 1, VLA-4 inh 5, ABCB6 inh MLPCN 99 and Exocytosis CP01 -14.
For COc1cc(-c2csc(N3CCC(C(N)=O)CC3)n2)cc(OC)c1OC the results were Rev-erbA mod -2.
`CC(C)(C)c1cc(CP(=O)(c2ccccc2)c2ccccc2)cc(C(C)(C)C)c1O` gave Rev-erbA mod 4, Granule exo inh 57*, PG9 binder 0, VLA-4 inh 7, ABCB6 inh MLPCN 98 and Exocytosis CP01 -12.
`CCOC(=O)c1c(N2CCN(c3ccccc3)CC2)cc(C)nc1C` gave Rev-erbA mod -1, Granule exo inh 62*, PG9 binder 2, VLA-4 inh 8, ABCB6 inh MLPCN 96 and Exocytosis CP01 -14.
CC(=O)CSc1nnc(-c2cnccn2)n1-c1ccccc1 was read as Rev-erbA mod 3, Granule exo inh 0, PG9 binder 0 and ABCB6 inh MLPCN 94.

Source: PubChem (several laboratories)
